PubChem BioAssay AID743295 (Broad Institute, 2014)
Measured potencies and affinities stand elsewhere. The source made the active and inactive calls.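 Rule for the calls: active = compounds lowering caspase 7 signal with dose, half-maximal concentration at most twice the top valid dose; inconclusive = flat fit with 30 to 70% inhibition, or poor fit; inactive = the rest.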

target: Caspase-7 (Homo sapiens) (UniProt P55210); experiment: caspase-7 enzyme inhibition, selectivity check – biochemical, DEVD-R110 fluorescence, cherry-pick, selectivity assay for caspase-6 inhibitor project, dose response (AID 743295); conditions: purified caspase-7, DEVD-R110 cleavage fluorescence; series mostly up to 35 µM
Sequence (P55210 whole entry, looked up): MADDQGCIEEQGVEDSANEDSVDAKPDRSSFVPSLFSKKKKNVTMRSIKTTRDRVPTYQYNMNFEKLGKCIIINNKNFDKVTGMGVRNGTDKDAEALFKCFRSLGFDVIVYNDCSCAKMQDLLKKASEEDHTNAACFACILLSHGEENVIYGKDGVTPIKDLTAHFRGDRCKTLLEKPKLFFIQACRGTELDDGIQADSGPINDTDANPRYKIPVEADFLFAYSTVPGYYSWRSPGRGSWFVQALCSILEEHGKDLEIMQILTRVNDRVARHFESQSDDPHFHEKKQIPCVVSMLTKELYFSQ

outcome, inactive:
CO[C@H]1CN(C)C(=O)c2cc(NC(C)=O)ccc2OC[C@@H](C)N(C(=O)CC2CC2)C[C@H]1C, O=C(O)Cc1ccc(-n2cccc2)cc1, Oc1cc(NCCc2cccnc2)cc2cccnc12, Nc1ccc(Nc2ccccc2)c(S(=O)(=O)O)c1, CCOC(=O)[C@H](Cc1c[nH]c2ccccc12)NC(=O)CN=[N+]=[N-], COCCN(C(=O)COC(=O)c1cc2c(s1)CCC2)c1c(N)n(Cc2ccccc2)c(=O)[nH]c1=O, O=C(Nc1ccc2nc3n(c(=O)c2c1)CCCCC3)c1c(F)ccc([N+](=O)[O-])c1F, Cc1ccc(S(=O)(=O)Nc2csc(C)c2C(=O)O)cc1, COc1cc(NC(=O)COC(=O)c2ccc([N+](=O)[O-])s2)cc(OC)c1OC, Cc1c(CCC(=O)O)c(=O)oc2c(C)c(OCc3ccccc3Cl)ccc12, O=C(COC(=O)c1ccc([N+](=O)[O-])s1)Nc1ccc(F)cc1, O=P(c1ccccc1)(c1ccccc1)c1cc(S(=O)(=O)O)ccc1O, CNS(=O)(=O)c1cccc(C(=O)OCC(=O)N2c3ccccc3NC(=O)C2(C)C)c1, Cc1cc(C=O)c(C)n1-c1cc(C(=O)O)cc(C(=O)O)c1, C/C(CC(=O)N1CCCC1)=N\NC(=O)c1cc2ccccc2cc1O, Nc1cc(S(=O)(=O)O)cc([N+](=O)[O-])c1O, Cn1cnnc1SCC(=O)Nc1ncc([N+](=O)[O-])s1, COc1cc(-c2ccc(Nc3ccccc3C(=O)O)c(OC)c2)ccc1Nc1ccccc1C(=O)O, CCCc1nc2c(=O)n(C)c(=O)nc-2n(C)n1
